We go through twelve compounds from the supplement of paper PMC12494721.

Counter-ions that a name gives are not always drawn.

This assay relates to Ruminococcus gnavus DSM 108212. Kind of assay: growth (OD595) fold change vs plate DMSO controls (fold change (ratio)); higher = more growth. Conditions: incubation time: 27 h, anaerobic, 37 °C. In outline: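 The measure reported is growth, taken as fold change against the median of DMSO controls on the same plate. Anaerobic mGAM cultures in 96-well plates (27 h, 37 °C) were read at 595 nm, blank-subtracted, corrected for compound background using 20 µM compound solutions in water, and multiplied by a calibration factor of 5 to give OD. Any fold change above 1.5 became NA, and 2 biological replicates were averaged.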
Consider `CCCSS/C(CCO)=C(/C)N(C=O)Cc1cnc(C)nc1N` [Prosultiamine] (20 µM), for which the growth was found to be 0.919.
In the case of `CN(C)CCOC(c1ccccc1)c1ccccc1.Cn1c(=O)c2[nH]c(Cl)nc2n(C)c1=O` [Dimenhydrinate] (20 µM), the growth was found to be 1.06.
With `CCCCCCCN(CC)CCCC(O)c1ccc(NS(C)(=O)=O)cc1` (configuration not stated) [Ibutilide fumarate] (20 µM), the growth is 1.08.
Take `Cc1cccc(Nc2ccncc2S(=O)(=O)NC(=O)NC(C)C)c1` [Torsemide] (20 µM): the growth was 1.03.
As for `C=C1c2cccc(O)c2C(O)=C2C(=O)[C@]3(O)C(O)=C(C(N)=O)C(=O)[C@@H](N(C)C)[C@@H]3[C@@H](O)[C@H]12` [Methacycline hydrochloride] (20 µM), the growth came to 0.836.
For `O=C(O)CNC(=O)C(CS)Cc1ccccc1` (configuration not stated) [Thiorphan] (20 µM) the value was 0.855.
On to `CCn1cc(C(=O)O)c(=O)c2cc(F)c(N3CCNCC3)nc21` [Enoxacin] (20 µM), for which the growth turned out to be 1.01.
Regarding `Cc1ccc(-c2ncc(Cl)cc2-c2ccc(S(C)(=O)=O)cc2)cn1` [Etoricoxib] (20 µM), the growth came to 0.73.
`CNC(=O)OCc1cccc(COC(=O)NC)n1` [Pyricarbate] (20 µM): the growth was determined as 1.02.
For `N#Cc1cc(NC(=O)C(=O)O)c(Cl)c(NC(=O)C(=O)O)c1` [Lodoxamide] (20 µM) the value was 1.12; for `CNC1(C)C2CCC(C2)C1(C)C` (configuration not stated) [Mecamylamine hydrochloride] (20 µM), 1.17.
For `CCOC(=O)[C@H](CCc1ccccc1)N[C@@H](C)C(=O)N(CC(=O)O)C1Cc2ccccc2C1` [Delapril Hydrochloride] (20 µM) the value was 1.15.
